The panel holds about 83,000 compounds, 20% with a hit somewhere; the sample as a whole holds those more often.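 Note: values are percent growth. 100 is the growth of untreated cells, values between 100 and 0 indicate rising inhibition; between -100 and 0 indicates cell death.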 A number with no mark means an inactive call. The source made the active and inactive calls. How the source made its calls: active means growth percent below 10; inactive means the rest.
These compounds were tested on IGROV1 ovarian (assay: NCI-60 one-dose screen, 48 h (100 = growth as untreated, 0 = no growth, -100 = all killed)). Details: 10 µM unless noted.

| SMILES | growth |
| --- | --- |
| C#C[C@]1(O)CC[C@H]2[C@@H]3CC=C4c5nc(Nc6ncccn6)sc5CC[C@]4(C)[C@H]3CC[C@@]21C | 70.8% |
| CC(C)(C)c1cc(C(=O)N2CCC(C(=O)NCCN)CC2)cc(C(C)(C)C)c1 | 95.6% |
| CCOC(=O)/C(C#N)=C(\C)CCc1ccccc1 | 81.2% |
| O=C(O)c1cccc(CN2CCN(c3cc4c(cc3F)c(=O)c(C(=O)O)cn4C3CC3)CC2)c1O | 101% |
| CCN(CC)c1ccc2cc(C(Nc3ccc(Br)c(C(F)(F)F)c3)c3nnnn3C(C)(C)C)c(=O)oc2c1 (configuration not stated) | 106% |
| O=C(NCCCNC(=O)OCc1ccc2c(Br)cc(Br)c(O)c2n1)OCc1ccc2c(Br)cc(Br)c(O)c2n1 | -87.7% (active) |
| O=S(=O)(c1ccc(N/N=C\c2ccccc2Cl)cc1)c1ccc(N/N=C/c2ccccc2Cl)cc1 | 73.8% |
| CCCOc1ccc(-c2nc(-c3ccc(N)cc3)cs2)cc1 | 94.8% |
| O=C(NCc1ccc(Cn2c(=O)sn(-c3ccccc3)c2=O)cc1)OCc1ccc2c(Br)cc(Br)c(O)c2n1 | -80.4% (active) |
| N#CCCc1c[nH]c2ccccc12 | 103% |
| C=CCCCCCCCCC(=O)OC(C)C | 109% |
| COc1cc2c(cc1OCCCCCOc1ccc(-n3c(C)nc4ccccc4c3=O)cc1)N=C[C@@H]1CCCN1C2=O | -28.7% (active) |
| Cc1cccc(/C=C2\N=C(c3ccccc3)N(c3ccc(S(N)(=O)=O)cc3)C2=O)c1 | 96.2% |
| Clc1ccc(/C=N/Nc2nc3ccccc3s2)c(Cl)c1 | 67% |
| CCOC(=O)COc1c(C)cc(SSc2cc(C)c(OCC(=O)OCC)c(C)c2)cc1C | 96.5% |
| Nc1nc(Nc2ccccc2)c2ncn(Cc3cc4c(cc3Br)OCO4)c2n1 | 37.5% |
| CCOC(=O)c1c[nH]n2c(=S)ncnc12 | 121% |
| CC1(C)CC[C@]2(C(N)=O)CC[C@]3(C)C(=CC[C@@H]4[C@@]5(C)C/C(=C/c6cccnc6)C(=O)C(C)(C)[C@@H]5CC[C@]43C)[C@@H]2C1 | -29.5% [100 µM] (active) |
| O=[N+]([O-])c1cc(CCl)ccc1OCCBr | 107% |
| O=C1COCCN1c1ccc(Nc2nc(Cl)nc(N3CCOCC3)n2)cc1 | 103% |
| O=C(OCc1ccc2c(Cl)cc(Cl)c(O)c2n1)N1CCNCC1 | 34.8% |
| Cc1ccc(S(=O)(=O)NCCCNc2nccc(-c3c(-c4cccc(F)c4)nc4occn34)n2)cc1 | 48.1% |
| Cn1cc(-c2noc(-c3cn(C)c4ncccc34)n2)c2cc(Cl)ccc21 | 99.8% |
| CC(C)CSc1ncnc2nc[nH]c12 | 67.1% |
| Cc1cnc([C@]23CC[C@@H](C)[C@H](C)[C@H]2C2=CC[C@@H]4[C@@]5(C)Cc6c([nH]c7ccccc67)C(C)(C)[C@@H]5CC[C@@]4(C)[C@]2(C)CC3)o1 | 25.9% [100 µM] |
| CC1(C)CC[C@]2(C(=O)O)CC[C@]3(C)C(=CC[C@@H]4[C@@]5(C)C/C(=C/c6ccco6)C(=O)C(C)(C)[C@@H]5CC[C@]43C)[C@@H]2C1 | -38.7% [100 µM] (active) |

Each compound was assayed on OVCAR-3 ovarian in the same assay as above. Details: 10 µM unless noted.

| SMILES | growth |
| --- | --- |
| O=C(Nc1cccc(F)c1)c1cc(=O)[nH]c2cc(Br)ccc12 | 23.5% |
| COC(=O)[C@]12CCC(C)(C)C[C@H]1C1=CC[C@@H]3[C@@]4(C)C/C(=C/c5cccnc5)C(=O)C(C)(C)[C@@H]4CC[C@@]3(C)[C@]1(C)CC2 | -1.73% [100 µM] (active) |
| N#C/C(C(=O)c1ccccc1)=C1/C(=O)Nc2ccc(Br)cc21 | 107% |
| COc1ccc(-c2cc(-c3ccc(Cl)cc3)nc(NCCCCNc3ccnc4cc(Cl)ccc34)n2)cc1 | 96% |
| CCCSc1nc(N)nc2nc[nH]c12 | 103% |
| CCN(CC)c1ccc2cc(NC(=O)OCCNC(=O)CCNC(=O)[C@H](CC(C)C)NC(=O)C(C)(C)NC(=O)C(C)(C)NC(=O)[C@H](CC(C)C)NC(=O)CCNC(=O)C(C)(C)NC(=O)[C@H](CC(C)C)NC(=O)CCNC(=O)[C@@](C)(CC)NC(=O)[C@H](C)NC(=O)CCNC(=O)C(C)(C)NC(=O)[C@H](C)NC(=O)[C@@H]3CCCN3C(=O)[C@@](C)(CC)NC(=O)[C@H](Cc3ccccc3)NC(=O)C3CCCN3C(=O)C(C)(C)NC(=O)C3CCCN3C(=O)C(C)(C)NC(C)=O)c(=O)oc2c1 (some centres not stated) | -100% (active) |
| C=C(C)[C@@H]1CC[C@]2(C(=O)N3CCN(C)CC3)CC[C@]3(C)[C@H](CC[C@@H]4[C@@]5(C)C/C(=C/c6ccncc6)[C@H](O)C(C)(C)[C@@H]5CC[C@]43C)[C@@H]12 | -50% [100 µM] (active) |
| CC[C@@](C)(NC(=O)[C@H](C)NC(=O)CCNC(=O)C(C)(C)NC(=O)[C@H](C)NC(=O)[C@@H]1CCCN1C(=O)[C@@](C)(CC)NC(=O)[C@H](Cc1ccccc1)NC(=O)C1CCCN1C(=O)C(C)(C)NC(=O)C1CCCN1C(=O)C(C)(C)NC(C)=O)C(=O)NCCC(=O)N[C@@H](CC(C)C)C(=O)NC(C)(C)C(=O)NCCC(=O)N[C@@H](CC(C)C)C(=O)NC(C)(C)C(=O)NC(C)(C)C(=O)N[C@@H](CC(C)C)C(=O)NCCC(=O)NCO (some centres not stated) | -100% (active) |
| C#C[C@]1(O)CC[C@H]2[C@@H]3CC=C4c5nc(Nc6ncccn6)sc5CC[C@]4(C)[C@H]3CC[C@@]21C | 65.3% |
| CC(C)(C)c1cc(C(=O)N2CCC(C(=O)NCCN)CC2)cc(C(C)(C)C)c1 | 104% |
| CCOC(=O)/C(C#N)=C(\C)CCc1ccccc1 | 118% |
| COc1ccc2c3ccnc(C(F)(F)F)c3n(CCCCN)c2c1 | 47.3% |
| O=C(O)c1cccc(CN2CCN(c3cc4c(cc3F)c(=O)c(C(=O)O)cn4C3CC3)CC2)c1O | 106% |
| CCN(CC)c1ccc2cc(C(Nc3ccc(Br)c(C(F)(F)F)c3)c3nnnn3C(C)(C)C)c(=O)oc2c1 (configuration not stated) | 104% |
| O=C(NCCCNC(=O)OCc1ccc2c(Br)cc(Br)c(O)c2n1)OCc1ccc2c(Br)cc(Br)c(O)c2n1 | -69.3% (active) |
| C[N+](C)(C)c1ncnc2[n-]cnc12 | 92.4% |
| CCCOc1ccc(-c2nc(-c3ccc(N)cc3)cs2)cc1 | 145% |
| O=C(NCc1ccc(Cn2c(=O)sn(-c3ccccc3)c2=O)cc1)OCc1ccc2c(Br)cc(Br)c(O)c2n1 | -90.9% (active) |

| SMILES | growth |
| --- | --- |
| N#CCCc1c[nH]c2ccccc12 | 98.7% |
| C=CCCCCCCCCC(=O)OC(C)C | 105% |
| COc1cc2c(cc1OCCCCCOc1ccc(-n3c(C)nc4ccccc4c3=O)cc1)N=C[C@@H]1CCCN1C2=O | -15.8% (active) |
| Cc1cccc(/C=C2\N=C(c3ccccc3)N(c3ccc(S(N)(=O)=O)cc3)C2=O)c1 | 102% |
| Clc1ccc(/C=N/Nc2nc3ccccc3s2)c(Cl)c1 | 87.3% |
| CCOC(=O)COc1c(C)cc(SSc2cc(C)c(OCC(=O)OCC)c(C)c2)cc1C | 107% |
| Nc1nc(Nc2ccccc2)c2ncn(Cc3cc4c(cc3Br)OCO4)c2n1 | 2.58% (active) |
| CCOC(=O)c1c[nH]n2c(=S)ncnc12 | 99.5% |
| CC1(C)CC[C@]2(C(N)=O)CC[C@]3(C)C(=CC[C@@H]4[C@@]5(C)C/C(=C/c6cccnc6)C(=O)C(C)(C)[C@@H]5CC[C@]43C)[C@@H]2C1 | -64.2% [100 µM] (active) |
| O=[N+]([O-])c1cc(CCl)ccc1OCCBr | 105% |
| O=C1COCCN1c1ccc(Nc2nc(Cl)nc(N3CCOCC3)n2)cc1 | 103% |
| O=C(OCc1ccc2c(Cl)cc(Cl)c(O)c2n1)N1CCNCC1 | 33.8% |
| Cc1ccc(S(=O)(=O)NCCCNc2nccc(-c3c(-c4cccc(F)c4)nc4occn34)n2)cc1 | 89.7% |
| COc1cc(Cl)cc(-c2nn(C(=O)NS(=O)(=O)c3ccccc3)cc2-c2ccncc2)c1 | 104% |
| Cn1cc(-c2noc(-c3cn(C)c4ncccc34)n2)c2cc(Cl)ccc21 | 109% |
| CC(C)CSc1ncnc2nc[nH]c12 | 103% |
| Cc1cnc([C@]23CC[C@@H](C)[C@H](C)[C@H]2C2=CC[C@@H]4[C@@]5(C)Cc6c([nH]c7ccccc67)C(C)(C)[C@@H]5CC[C@@]4(C)[C@]2(C)CC3)o1 | 83.8% [100 µM] |
| CC1(C)CC[C@]2(C(=O)O)CC[C@]3(C)C(=CC[C@@H]4[C@@]5(C)C/C(=C/c6ccco6)C(=O)C(C)(C)[C@@H]5CC[C@]43C)[C@@H]2C1 | -70% [100 µM] (active) |

From PubChem BioAssay (NCI)
